TROY signal inh – TROY signaling inhibition. AID 1347056. hit rate 0.98% among 360,000. inhibition, % at 10 µM. Q293 LMP1-TROYcd NF-kB luciferase reporter, 4 h;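 active = compounds whose plate-normalised and pattern-corrected inhibition of the luciferase reporter signal at the single screening dose is 50% or more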
KKLEB tox – counter-screen for CF NF-kB inhibitors: cytotoxicity; KKLEB CF airway cells viability, ATPlite luminescence, overnight; active compounds read low; cells stimulated with P. aeruginosa culture filtrate; AID 602141; activity change (cytotoxicity), % at 5 µM; hit rate 0.36% among 360,000;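 active = corrected activity change at or below -50% at 5 µM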
CF NFkB block – blocks PAF-induced NF-kB reporter in cystic fibrosis cells; KKLEB NF-kB-GFP reporter, GFP fluorescence overnight; hit rate 0.86% among 360,000; AID 588850; inhibition, % at 5 µM;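 active = at least 50% inhibition at 5 µM, scaled per plate between neutral and stimulator controls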;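 note: PAF is a Pseudomonas aeruginosa culture filtrate used as stimulus; plate controls were PAF-stimulated DMSO wells for no effect and unstimulated DMSO wells for full effect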
TWEAK Fn14 block – TWEAK-Fn14 signaling inhibition. inhibition, % at 10 µM. hit rate 2% among 360,000. AID 1159606. TWEAK-stimulated Fn14 reporter cells, luciferase luminescence, 8 h; in the data active = inhibition above about 50%
HIF-2a inh – HIF-2a inhibition; 786-0 RCC cells HIF-2a reporter, luciferase luminescence, overnight; inhibition, % at 18.8 µM; hit rate 0.72% among 360,000; AID 624352;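 active = inhibition of the luminescence signal of 40% or more relative to plate controls, in a single-dose primary screen at 18.75 µM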
Peg3 promoter – inhibitors of Peg3 promoter; HeLa PEG-Prom luciferase reporter, luminescence, overnight; inhibition, % at 20 µM; hit rate 1.7% among 360,000;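 active = inhibition of at least 50% at 20 µM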
CF NFkB inh conf – CF NF-kB inhibition confirmation, single concentration; shares compounds with CF NFkB block; AID 602472; inhibition, % at 5 µM; hit rate 64% among 1,300; KKLEB CF airway cells, PAF-induced NF-kB-GFP fluorescence, overnight; in the data active = inhibition above about 40%;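 note: stimulus PAF is a Pseudomonas aeruginosa filtrate and not platelet activating factor; plate controls were DMSO wells with stimulus for no effect and unstimulated DMSO wells for full effect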
* = called active by the depositor; . = not tested or not shown. Most compounds without a hit are left out; they make up all but 4% or so of the library.

SMILES	TROY signal inh	KKLEB tox	CF NFkB block	TWEAK Fn14 block	HIF-2a inh	Peg3 promoter	CF NFkB inh conf
CC(C)c1nc(SCC(=O)N2CCCc3ccccc32)c2c(=O)n(C)c(=O)n(C)c2n1	20.8	-8.1	64.5*	40.5	-0.3	62.7*	11.7
CCc1sc(C(=O)N(CCOC)c2c(N)n(Cc3ccccc3)c(=O)[nH]c2=O)cc1C	7.8	-3.0	-3.5	5.1	10.7	-2.1	.
COc1cc(/C=C2/SC(=O)NC2=O)ccc1OCc1ccccc1	-66.8	4.8	-11.5	-20.6	-110.9	-64.3	.
Nc1c(Cl)c(Cl)nc(C(=O)N/N=C/c2cccnc2)c1Cl	5.6	-7.5	51.0*	26.2	3.5	-7.2	39.5
COc1ccc(S(=O)(=O)N2CCC(C(=O)NC3CC3)CC2)cc1	3.4	-5.2	-10.9	-17.6	-1.0	-11.7	.
CCc1nc2ccc(C(=O)Nc3cccc(OCC(=O)N(C)C)c3)cn2c1N(C)Cc1cc2ccccc2s1	45.0	-10.2	52.6*	35.4	-18.5	72.8*	13.6
CS(=O)(=O)Nc1ccc(-c2cnc3cccnn23)cc1	23.6	-1.4	59.6*	64.6*	-28.8	-5.3	71.0*
CC1=Nc2ccccc2/C1=C/c1c(C)[nH]c2ccccc12	-1.4	-21.6	52.9*	7.8	25.0	90.7*	-60.0
CC(C)(CO)NC(=O)c1ccc2nc(Cc3cccc(Cl)c3)oc2c1	-29.6	0.7	0.1	-16.1	-213.2	-125.4	.
Cc1ccc(C(=O)N2CC=C(c3ccccc3)CC2)s1	-55.5	12.7	-37.6	-32.5	-160.0	-108.8	.
CC1=C(C#N)C(=O)NC(=O)/C1=C/c1ccc(-c2ccc(S(N)(=O)=O)cc2)o1	12.4	-10.4	1.8	2.2	18.5	6.4	.
Fc1cccc(Cc2c(-c3ccco3)nc3ccc(Cl)cn23)c1	-3.6	2.4	63.2*	54.0*	-30.0	-23.0	-40.9
NNS(=O)(=O)c1ccc(Sc2ccccn2)c([N+](=O)[O-])c1	5.4	3.1	0.0	-15.2	12.2	20.1	.
Oc1ccc(C[C@H]2CNC(=S)N2CC2CCCN2C[C@H](Cc2ccc(O)cc2)N2C[C@H](Cc3ccccc3)N(CC3CCCCC3)C2=S)cc1 (some centres undefined)	-0.2	-7.1	51.5*	62.3*	-27.7	91.9*	45.4*
Cc1c(Cl)cccc1NC(=O)CCN1CCC(C(N)=O)CC1	-1.9	5.2	-2.6	11.4	21.2	4.9	.
Cc1ccc(S(=O)(=O)N(C)c2ccc(OCC(=O)Nc3ccc(C(=O)N(C)C)cc3)cc2)cc1C	10.3	-1.0	8.0	-6.0	0.1	15.6	.
CC1(Cc2cccc(F)c2)C(=O)Nc2ccc(-c3cccnc3)cc21 (centres undefined)	40.6	4.8	72.4*	78.8*	15.1	19.8	66.3*
O=c1ccn([C@@H]2O[C@H](CNCc3ccc(-n4cccn4)cc3)[C@@H](O)[C@H]2O)c(=O)[nH]1	4.4	-2.3	5.9	-21.3	-3.0	-10.7	.
COc1ccc(-c2nsc3c(N4CCN(S(=O)(=O)c5ccccc5F)CC4)ncnc23)cc1	-24.1	-2.4	4.6	-23.7	-6.0	-8.6	.
COc1ccc(C2CC(c3c(O)cc(C)oc3=O)=NCCS2)c(OC)c1 (centres undefined)	-40.4	-13.4	33.3	-102.1	-215.1	-198.2	.
O=c1c(O)c(-c2ccccc2)oc2cc(O)cc(O)c12	-17.9	6.4	59.6*	55.4*	-97.2	-203.5	62.0*
CCCCN1C(=O)C(=O)c2cc(Cl)ccc21	3.7	-8.4	63.4*	3.9	9.5	-2.3	47.1*
C=C1C(=O)[C@]23C[C@H]1CC[C@H]2[C@]1(C)[C@@H](O)CC[C@@](C)(C(=O)O)[C@H]1C[C@@H]3O	4.1	7.7	83.5*	40.0	2.5	-7.9	82.8*
CN1CCN(C(=O)c2ccccc2NC(=O)c2cccc(Cl)c2)CC1	6.3	7.8	-10.9	13.3	21.2	4.7	.
N=c1c(S(=O)(=O)c2ccc(Br)cc2)cc2c(=O)n3ccccc3nc2n1Cc1ccco1	29.4	-18.2	82.3*	46.3	12.7	41.1	11.5

Assay outcomes: PubChem, Sanford-Burnham Center for Chemical Genomics
